Results filed as inconclusive are left out. The source made the active and inactive calls. Calls come from the whole dose curve; as a rule, active = well fitted curve in the direction sought with a large enough effect; inconclusive = small, poorly fitted or top-dose-only effect, or another doubt; inactive = no such curve, though single readings can be large; an effect the other way counts as inactive or inconclusive.
Experiments:
[1] = biological target: ATP-dependent 6-phosphofructokinase (Trypanosoma brucei brucei) (UniProt O15648); assay: qHTS Assay to Find Inhibitors of T. brucei phosphofructokinase: hit validation (AID 492961);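 note: luminescence reports ADP formed as PFK phosphorylates fructose-6-phosphate with ATP; % is set by controls: 0 for no effect and ±100 for the full control effect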
ATP-dependent 6-phosphofructokinase (Trypanosoma brucei brucei), sequence (O15648 whole entry, looked up): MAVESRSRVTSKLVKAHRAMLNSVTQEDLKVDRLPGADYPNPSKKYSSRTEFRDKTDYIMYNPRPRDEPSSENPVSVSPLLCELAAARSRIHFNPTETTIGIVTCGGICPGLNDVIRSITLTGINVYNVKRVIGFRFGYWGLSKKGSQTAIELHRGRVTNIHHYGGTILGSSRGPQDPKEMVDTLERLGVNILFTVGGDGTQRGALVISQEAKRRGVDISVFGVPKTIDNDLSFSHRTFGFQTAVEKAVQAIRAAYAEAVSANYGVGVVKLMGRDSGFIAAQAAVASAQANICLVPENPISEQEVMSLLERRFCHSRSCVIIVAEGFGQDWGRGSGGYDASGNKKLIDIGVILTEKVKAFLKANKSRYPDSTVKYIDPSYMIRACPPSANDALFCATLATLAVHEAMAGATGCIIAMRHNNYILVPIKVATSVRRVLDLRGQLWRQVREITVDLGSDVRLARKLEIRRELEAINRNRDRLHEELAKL
Procedure, shortened: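 ADP-Glo luminescence read-out of ADP formed by 1.25 nM PFK from 0.1 mM ATP and 0.5 mM F6P (TEA pH 8.0, 45 min, RT). Compounds titrated; activity normalized to no-enzyme and full-enzyme controls.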

[2] = qHTS profiling for inhibitors of Plasmodium falciparum proliferation (AID 504749);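 note: 0% = DMSO vehicle and full inhibition = artemisinin control; nearly all actives have a fitted effect of over 60% in size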; conditions: P. falciparum in erythrocytes, SYBR Green DNA, 72 h, at 28.7 µM (top of the series)
Procedure, shortened: (§1)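 Three-day growth assay of blood-stage parasites in erythrocytes (0.3% parasitemia, 2.5% hematocrit) at 37 C, 5% CO2, quantified by SYBR Green DNA staining after overnight detergent lysis.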

3D7 = assay: as above; conditions: P. falciparum in erythrocytes, SYBR Green DNA, 72 h; series mostly up to 28.7 µM
Procedure, shortened: as §1

AA1029 = assay: as above; conditions: P. falciparum in erythrocytes, SYBR Green DNA, 72 h; series mostly up to 28.7 µM
Procedure, shortened: as §1

AS120 = assay: as above; conditions: P. falciparum in erythrocytes, SYBR Green DNA, 72 h; series mostly up to 28.7 µM
Procedure, shortened: as §1

ATS189 = assay: as above; conditions: P. falciparum in erythrocytes, SYBR Green DNA, 72 h; series mostly up to 28.7 µM
Procedure, shortened: as §1

C2A = assay: as above; conditions: P. falciparum in erythrocytes, SYBR Green DNA, 72 h; series mostly up to 28.7 µM
Procedure, shortened: as §1

CP185 = assay: as above; conditions: P. falciparum in erythrocytes, SYBR Green DNA, 72 h; series mostly up to 28.7 µM
Procedure, shortened: as §1

CP191 = assay: as above; conditions: P. falciparum in erythrocytes, SYBR Green DNA, 72 h; series mostly up to 28.7 µM
Procedure, shortened: as §1

CP192 = assay: as above; conditions: P. falciparum in erythrocytes, SYBR Green DNA, 72 h; series mostly up to 28.7 µM
Procedure, shortened: as §1

CP194 = assay: as above; conditions: P. falciparum in erythrocytes, SYBR Green DNA, 72 h; series mostly up to 28.7 µM
Procedure, shortened: as §1

CP211 = assay: as above; conditions: P. falciparum in erythrocytes, SYBR Green DNA, 72 h; series mostly up to 28.7 µM
Procedure, shortened: as §1

CP217 = assay: as above; conditions: P. falciparum in erythrocytes, SYBR Green DNA, 72 h; series mostly up to 28.7 µM
Procedure, shortened: as §1

CP237 = assay: as above; conditions: P. falciparum in erythrocytes, SYBR Green DNA, 72 h; series mostly up to 28.7 µM
Procedure, shortened: as §1

CP238 = assay: as above; conditions: P. falciparum in erythrocytes, SYBR Green DNA, 72 h; series mostly up to 28.7 µM
Procedure, shortened: as §1

CP247 = assay: as above; conditions: P. falciparum in erythrocytes, SYBR Green DNA, 72 h; series mostly up to 28.7 µM
Procedure, shortened: as §1

CP252 = assay: as above; conditions: P. falciparum in erythrocytes, SYBR Green DNA, 72 h; series mostly up to 28.7 µM
Procedure, shortened: as §1

CP286 = assay: as above; conditions: P. falciparum in erythrocytes, SYBR Green DNA, 72 h; series mostly up to 28.7 µM
Procedure, shortened: as §1

Dd2 = assay: as above; conditions: P. falciparum in erythrocytes, SYBR Green DNA, 72 h; series mostly up to 28.7 µM
Procedure, shortened: as §1

P94_40 = assay: as above; conditions: P. falciparum in erythrocytes, SYBR Green DNA, 72 h; series mostly up to 28.7 µM
Procedure, shortened: as §1

CC[C@@H]1/C=C(\C)C[C@H](C)C[C@H](OC)[C@H]2O[C@@](O)(C(=O)C(=O)N3CCCC[C@H]3C(=O)O[C@H](/C(C)=C/[C@@H]3CC[C@H](Cl)[C@H](OC)C3)[C@H](C)[C@@H](O)CC1=O)[C@H](C)C[C@@H]2OC
inactive: Potency [1] | activity, negative = inhibition ([2]; parasite line A) 10.4% | activity, negative = inhibition ([2]; parasite line B) 3.17% | Potency (3D7) | Potency (AA1029) | Potency (AS120) | Potency (ATS189) | Potency (C2A) | Potency (CP185) | Potency (CP191) | Potency (CP192) | Potency (CP194) | Potency (CP211) | Potency (CP217) | Potency (CP237) | Potency (CP238) | Potency (CP247) | Potency (CP252) | Potency (CP286) | Potency (Dd2) | Potency (P94_40)

CC(CCC(=O)O)C1CCC2C3C(=O)C[C@@H]4CC(=O)CC[C@@]4(C)C3CC(=O)[C@]12C (stereo not given in full)
inactive: Potency [1] | activity, negative = inhibition ([2]; parasite line A) -3.83% | activity, negative = inhibition ([2]; parasite line B) 1.51% | Potency (3D7) | Potency (AA1029) | Potency (AS120) | Potency (ATS189) | Potency (C2A) | Potency (CP185) | Potency (CP191) | Potency (CP192) | Potency (CP194) | Potency (CP211) | Potency (CP217) | Potency (CP237) | Potency (CP238) | Potency (CP247) | Potency (CP252) | Potency (CP286) | Potency (Dd2) | Potency (P94_40)

CC1(C(=O)O)CCC2(C)CCC3(C)C(=CC(=O)C4C5(C)CCC(O)C(C)(C)C5CCC43C)C2C1 (stereo not given)
inactive: Potency [1] | activity, negative = inhibition ([2]; parasite line A) 8.05% | activity, negative = inhibition ([2]; parasite line B) 1.81% | Potency (3D7) | Potency (AA1029) | Potency (AS120) | Potency (ATS189) | Potency (C2A) | Potency (CP185) | Potency (CP191) | Potency (CP192) | Potency (CP194) | Potency (CP211) | Potency (CP217) | Potency (CP237) | Potency (CP238) | Potency (CP247) | Potency (CP252) | Potency (CP286) | Potency (Dd2) | Potency (P94_40)

CC(=O)OCC(=O)[C@@]1(O)CCC2C3CCC4=CC(=O)C=CC4(C)C3C(O)C[C@]21C (stereo not given in full)
inactive: Potency [1] | activity, negative = inhibition ([2]; parasite line A) 8.28% | activity, negative = inhibition ([2]; parasite line B) 10.3% | Potency (3D7) | Potency (AA1029) | Potency (AS120) | Potency (ATS189) | Potency (C2A) | Potency (CP185) | Potency (CP191) | Potency (CP192) | Potency (CP194) | Potency (CP211) | Potency (CP217) | Potency (CP237) | Potency (CP238) | Potency (CP247) | Potency (CP252) | Potency (CP286) | Potency (Dd2) | Potency (P94_40)

CCN(CC)CC(=O)Nc1c(C)cc(C)cc1C
inactive: Potency [1] | activity, negative = inhibition ([2]; parasite line A) 2.56% | activity, negative = inhibition ([2]; parasite line B) 6.57% | Potency (3D7) | Potency (AA1029) | Potency (AS120) | Potency (ATS189) | Potency (C2A) | Potency (CP185) | Potency (CP191) | Potency (CP192) | Potency (CP194) | Potency (CP211) | Potency (CP217) | Potency (CP237) | Potency (CP238) | Potency (CP247) | Potency (CP252) | Potency (CP286) | Potency (Dd2) | Potency (P94_40)

From PubChem BioAssay (NCATS)
